Several values for one entry are separate records, joined by “and”; a condition that tells them apart may be missing. Equal values may be shown once. Activity calls are given as the source filed them.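 How the source made its calls, unless noted: active means thallium flux through the channel raised or lowered by more than 3 SD from vehicle-only wells, actives on both sides; inactive means the rest.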
How the values were obtained:
[1] = P. berghei load reduction in hepatocytes – cell-based, HepG2, luciferase luminescence, HepG2 viability, primary screen (AID 624349; in the data active means parasite load remaining mostly below about 12%, no sharp cut-off; inactive means mostly above about 10%;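 further: 100% = mean of DMSO negative control wells on the same plate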); details: P. berghei liver stage in HepG2, luciferase luminescence, concentration not given here; parasite load remaining: stronger effect = lower value; viability: measured here: HepG2 viability without parasites
[2] = signal quenchers or enhancers, Cy5 substrate/SSB – biochemical, NIH Clinical Collection, E. coli SSB, artefact control for HCV NS3 helicase inhibitor project (AID 743268; call rule not given here); details: Cy5-oligo bound E. coli SSB, fluorescence interference
[3] = tested on: Hepatitis C virus NS3 helicase; assay: blockers of NS3h binding to DNA – biochemical, fluorescence polarization, NIH Clinical Collection, primary screen (AID 743270; call rule not given here); details: NS3 helicase binding to Cy5-dT15 DNA, stronger effect = higher value, concentration not given here
[4] = target: Single-stranded DNA-binding protein (Escherichia coli (strain K12)) (UniProt P0AGE0); assay: SSB-ssDNA binding inhibitors – biochemical, fluorescence polarization, NIH Clinical Collection, counter-screen for HCV NS3 helicase inhibitor project (AID 743271; in the data active means inhibition above about 28%); details: E. coli SSB-DNA binding, stronger effect = higher value, concentration not given here
[5] = compounds distorting NS3 helicase fluorescence signal – biochemical, NIH Clinical Collection, artefact control for HCV NS3 helicase inhibitor project (AID 743272; call rule not given here;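 further: HCV NS3 helicase with a Cy5 labelled single stranded DNA probe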); details: fluorescence interference counterscreen, HCV NS3 helicase assay; stronger effect = lower value
[6] = modulation of C. elegans fzo-1 (AID 1259413; call rule not given here;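 further: fzo-1 mutant C. elegans worms in liquid wells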); details: C. elegans fzo-1 modulator screen, mean read-out; stronger effect = higher value
[7] = viability loss with induced miR-34 in A549 – imaging, A549 dox-inducible miR-34, nuclei and caspase counts, primary screen (AID 1347080;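 active means compounds whose cell count with miR-34 switched on is under 0.7 times the count with it off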); details: A549 miR-34 inducible, Hoechst nuclei count, 48 h
[8] = MELAS cybrid and Rieske KO viability enhancers – cell-based, MELAS cybrids, Rieske KO mouse fibroblasts, CellTiter-Glo, primary screen (AID 1508586;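 active means mean z-score across replicates of 1.96 or higher in either the MELAS or the Rieske mutant cell line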;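 further: z relative to plate mean and SD of compound and empty wells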); details: low glucose
[9] = galactose survival enhancers in mitochondrial complex I cybrids – cell-based, galactose medium, ATP luminescence, primary screen (AID 1645843;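 active means z-score of at least 1.8 in each of two replicates, scored against plate mean and spread of sample wells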;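 further: positive z means more ATP and so rescue of galactose-driven cybrid death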); details: complex I mutant cybrid cells, 72 h, stronger effect = higher value
F380Y = assay: BK channel mutant inhibitors and activators – cell-based, U2OS BacMam, thallium flux, beta subunits, selectivity assay, profiling panel (AID 1259406); details: U2OS BacMam BK variants, at 30 µM;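 further: initial slope of Thallos dye fluorescence rise after thallium is added; log ratio against the mean of 0.3% DMSO vehicle wells on the same plate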
F380Y/beta1 = assay: as above; details: U2OS BacMam BK variants, at 30 µM
F380Y/beta2Delta = assay: as above; details: U2OS BacMam BK variants, at 30 µM
F380Y/beta4 = assay: as above; details: U2OS BacMam BK variants, at 30 µM
[10] = target: Calcium-activated potassium channel subunit alpha-1 (Homo sapiens) + Leucine-rich repeat-containing protein 26 (Homo sapiens) (UniProt Q12791+Q2I0M4); assay: as above; details: U2OS BacMam BK variants, F380Y/Slo1WT/gamma1, at 30 µM
Chain of Calcium-activated potassium channel subunit alpha-1 (Homo sapiens) + Leucine-rich repeat-containing protein 26 (Homo sapiens) (Q2I0M4 whole entry, looked up, one chain of several): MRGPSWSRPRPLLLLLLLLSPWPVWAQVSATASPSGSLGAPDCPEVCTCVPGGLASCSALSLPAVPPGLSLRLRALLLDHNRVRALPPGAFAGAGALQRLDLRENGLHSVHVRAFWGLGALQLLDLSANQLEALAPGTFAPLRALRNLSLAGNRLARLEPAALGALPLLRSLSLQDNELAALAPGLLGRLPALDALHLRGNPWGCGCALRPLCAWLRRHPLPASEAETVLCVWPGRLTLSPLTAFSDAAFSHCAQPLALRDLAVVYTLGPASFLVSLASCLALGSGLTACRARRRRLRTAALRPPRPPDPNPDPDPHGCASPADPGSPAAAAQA

R275C = assay: as above; details: U2OS BacMam BK variants, at 30 µM
R275C/beta1 = assay: as above; details: U2OS BacMam BK variants, at 30 µM
R275C/beta2Delta = assay: as above; details: U2OS BacMam BK variants, at 30 µM
R275C/beta4 = assay: as above; details: U2OS BacMam BK variants, at 30 µM
R275C/Slo1WT/beta2 = assay: as above; details: U2OS BacMam BK variants, at 30 µM
[11] = tested on: Neuropilin-2 / VEGF-C interaction (human); assay: small molecules blocking Neuropilin-2/VEGF-C interaction – biochemical, microplate binding format, z-score (AID 743281; call rule not given here); details: microplate NRP2/VEGF-C binding assay; stronger effect = lower value
[12] = stronger effect = lower value, cell number ratio, induced over uninduced
[13] = measured here: relative caspase fold change +Dox/-Dox
[14] = measured here: total cells with miR-34 induction, stronger effect = lower value
[15] = measured here: total cells without miR-34 induction
[16] = MELAS cybrid survival, CellTiter-Glo 48 h, stronger effect = higher value
[17] = Rieske KO mouse fibroblast survival, CellTiter-Glo 72 h

O=C(NC(CO)C(O)c1ccc([N+](=O)[O-])cc1)C(Cl)Cl (stereo not drawn)
0.499: z-score [8, 17]
1.3 and 1.21: fold change [7, 13]
active: fluorescence ratio [2] 0.1
7650 and 7730: cell count [7, 14]
inactive: parasite load remaining [1] 48.8% | inhibition [3] -4.09% | inhibition [4] 4.1% | fluorescence ratio [5] 1.03 | mean signal [6] 263 | fold change [7, 12] 0.967 and 0.86 | z-score [8, 16] -0.304 | z-score [9] 0.48 | log fold change Tl+ flux (F380Y) -0.0332 | log fold change Tl+ flux (F380Y/beta1) 0.0194 | log fold change Tl+ flux (F380Y/beta2Delta) -0.0071 | log fold change Tl+ flux (F380Y/beta4) 0.000156 | log fold change Tl+ flux [10] 0.0379 | log fold change Tl+ flux (R275C) -0.0175 | log fold change Tl+ flux (R275C/beta1) -0.0341 | log fold change Tl+ flux (R275C/beta2Delta) -0.00719 | log fold change Tl+ flux (R275C/beta4) 0.0483 | log fold change Tl+ flux (R275C/Slo1WT/beta2) 0.0603
7910 and 8980: cell count [7, 15]
87.3%: viability [1]

CCCCc1nc(Cl)c(CO)n1Cc1ccc(-c2ccccc2-c2nnn[nH]2)cc1
10300 and 10400: cell count [7, 15]
76.8% and 103%: viability [1]
inactive: parasite load remaining [1] 81.8% and 40.5% | fluorescence ratio [2] 1.01 | inhibition [3] -1.19% | inhibition [4] 2.21% | fluorescence ratio [5] 0.93 | z-score [11] -0.132 | mean signal [6] 250 | fold change [7, 12] 0.917 and 0.788 | z-score [8, 16] -0.447 | z-score [9] 0.965 and 0.025 | log fold change Tl+ flux (F380Y) -0.0174 | log fold change Tl+ flux (F380Y/beta1) 0.0224 | log fold change Tl+ flux (F380Y/beta2Delta) -0.000818 | log fold change Tl+ flux (F380Y/beta4) 0.0154 | log fold change Tl+ flux [10] 0.0245 | log fold change Tl+ flux (R275C) -0.0209 | log fold change Tl+ flux (R275C/beta1) 0.00988 | log fold change Tl+ flux (R275C/beta2Delta) 0.0215 | log fold change Tl+ flux (R275C/beta4) 0.039 | log fold change Tl+ flux (R275C/Slo1WT/beta2) -0.0136
2.6 and 1.84: fold change [7, 13]
-1.13: z-score [8, 17]
9420 and 8200: cell count [7, 14]

COc1cc(C)c(/C=C/C(C)=C/C=C/C(C)=C/C(=O)O)c(C)c1C
100%: viability [1]
1.44: z-score [8, 17]
2.52: fold change [7, 13]
inactive: parasite load remaining [1] 45.7% | fluorescence ratio [2] 1.04 | inhibition [3] 4.09% | inhibition [4] 4.1% | fluorescence ratio [5] 1 | mean signal [6] 260 | fold change [7, 12] 0.995 | z-score [8, 16] 0.713 | z-score [9] -0.775 | log fold change Tl+ flux (F380Y) -0.0381 | log fold change Tl+ flux (F380Y/beta4) 0.0442 | log fold change Tl+ flux (R275C) -0.0134 | log fold change Tl+ flux (R275C/Slo1WT/beta2) -0.0131
active: log fold change Tl+ flux (F380Y/beta1) 0.176 | log fold change Tl+ flux (F380Y/beta2Delta) 0.35 | log fold change Tl+ flux [10] 0.229 | log fold change Tl+ flux (R275C/beta1) 0.389 | log fold change Tl+ flux (R275C/beta2Delta) 0.261 | log fold change Tl+ flux (R275C/beta4) 0.228
10300: cell count [7, 14] | cell count [7, 15]

From PubChem BioAssay
